Assay results reported in PubChem BioAssay AID1159580 (chemical genetic matrix, 2015).
The whole screen tested about 5,500 compounds, of which about 2,000 (36%) were called active. Not shown: some 18% with an inconclusive outcome. Rule as the data show it: active = normalized growth mostly below about 0.91 (no sharp cut-off); inconclusive = no clear call, values can overlap the other calls; inactive = mostly above about 0.92. Some of the results follow.

Assay: chemical genetic growth profiling, strain panel (AID 1159580);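 also: tested at 20 µM; growth read once vehicle control cultures reached saturation at 30 °C; 1 = growth at the plate median or of vehicle wells; lower values mean less growth of the strain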
Conditions: S. cerevisiae deletion strains, growth OD
[1] = locus YAL040C, strain CLN3, active compounds read low
[2] = locus YCL061C, strain MRC1 (second series), active compounds read low
[3] = locus YDR363W, strain ESC2, active compounds read low
[4] = locus YER002W, strain NOP16, active compounds read low
[5] = locus YGR229C, strain SMI1, active compounds read low
[6] = locus YNL175C, strain NOP13, active compounds read low
[7] = locus YNL197C, strain WHI3, active compounds read low
[8] = locus YNL224C, strain SQS1, active compounds read low
[9] = locus YOR083W, strain WHI5 (second series), active compounds read low

Measured: normalized growth

O=C(O)CC[C@@H](C(=O)O)N1C(=O)c2ccccc2C1=O
inactive: [1] 0.987 | [2] 1.01 | locus YDR150W, strain NUM1, active compounds read low 1 | [3] 0.987 | [4] 0.975 | [5] 1 | [6] 0.973 | [7] 0.976 | [8] 0.991 | [9] 1.06

CC(C(=O)O)c1ccc(CC2CCCC2=O)cc1 (stereo not drawn)
inactive: locus YAL013W, strain DEP1, active compounds read low 0.985 | [1] 0.995 | [2] 1 | [3] 1 | [4] 0.988 | locus YGR078C, strain PAC10, active compounds read low 1.02 | [5] 1.01 | locus YJR075W, strain HOC1, active compounds read low 1.01 | locus YMR263W, strain SAP30, active compounds read low 1 | locus YMR307W, strain GAS1, active compounds read low 0.999 | locus YNL128W, strain TEP1, active compounds read low 0.976 | [6] 1.01 | [7] 1.02 | [8] 0.979 | locus YNL322C, strain KRE1, active compounds read low 1.01 | [9] 0.981 | locus YPL055C, strain LGE1, active compounds read low 0.974 | locus YPL241C, strain CIN2, active compounds read low 1.01
